109 sequences from PubChem BioAssay AID1347426 (Functional Genomics Laboratory (NCATS/FGL), 2020) can be followed below.

Hit rate of the full screen: of about 31,000 sequences, about 1,400 (4.5%) were called active. Many of the other results were omitted from the sample, so actives are more common in it than they were. Values without a mark were called inactive.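 How the source made its calls: active means median seed-adjusted z-score above 1 or below -1; inactive means the rest.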

This experiment in a line: Novel Modifiers of Survival Motor Neuron (SMN) Protein: Gene Identification via Genome-wide siRNA Screen.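 Further: luminescence tracks full-length SMN protein made from the SMN2 reporter.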 Particulars: HEK293T SMN2-luciferase reporter, siRNA knockdown, 72 h; actives lie on both sides. The essentials: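 Luciferase signal, proportional to full-length SMN made from an SMN2 cDNA reporter in stable HEK293T cells, was read 72 h after siRNA reverse transfection. Values were expressed as MAD scores after non-targeting-control normalization and log10 conversion; seed analysis flagged off-targets.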
GCCCAUUAAUAUUAUAGGUTT against LAP3: the median seed-adjusted z-score was 0.0175.
As to CACCCACCUCAGAUUGAUATT against MBTPS2, the median seed-adjusted z-score was -0.324.
GACUAUUCCCUGCACCACATT against ABHD9: the median seed-adjusted z-score is 0.486.
Turning to GUGAAGAAGUUGCUUAUUATT against MAST1, the median seed-adjusted z-score was -0.0897.
With GAGUGGAAGUGUACCAACATT against HCFC1, the median seed-adjusted z-score is 1.47 (active).
GGAUUAUGAGUACCGAGAATT against MAP3K14: the median seed-adjusted z-score is -0.0609.
Turning to GCUACAACUGGAUAAGGAATT against FTSJ1, the median seed-adjusted z-score is 0.0774.
Take GCACAAAUCUCAAUAUUCATT against GPSM3: the median seed-adjusted z-score was -0.641.
Next, GAGAGUGCCUUACACCAAATT against HOXD13: 0.116; GAGCAUUUGUGCGCAAGUUTT against NRP2: 0.477; CCACCGAGCUAACAUCUGATT against MFAP3L: 1.03 (active).
The figure for GGAGUUCCAAUGGAAGUUATT against PSMD14 is 0.375; for GCACCAUUACUAUAGAGGATT against PTH2R it is -0.492.
On to GGAAAGGAAUGGUCACGAATT against ZNF321, for which the median seed-adjusted z-score is -0.642.
With CAGUUUCAACUUUAUCAGATT against RNF144B, the median seed-adjusted z-score is 0.642.
For the sequence GGACUUUAUUCGGAAGCUUTT against DAPK2, the median seed-adjusted z-score is 0.268.
Consider GGAGAGCUGUUGGUACUUUTT against TAAR9, for which the median seed-adjusted z-score is -1.07 (active).
Turning to GCACCGUCAAGGAAGAUAATT against ADAMTSL1, the median seed-adjusted z-score is -0.107.
As for GCGUCAUGAUGUUCACCUATT against ITGB5, the median seed-adjusted z-score was -0.00882.
On to GACCGACAUUUGUGAAGAATT against ZNF547, for which the median seed-adjusted z-score is 0.099.
On to CACAAUGAGUUAACUGAUATT against LILRB4, for which the median seed-adjusted z-score was -0.104.
Turning to CCAUCGACAUUGAAACCUUTT against PITPNM2, the median seed-adjusted z-score was 0.275.
On to GGGAUAAGCUGAUAAAGGATT against NDUFS5, for which the median seed-adjusted z-score is -1.35 (active).
Consider GCUUGAGAACUACCAGGUUTT against TAL2, for which the median seed-adjusted z-score was -0.395.
As to GCAGGGAUCUUACAUCUAUTT against CENTD2, the median seed-adjusted z-score is -0.305.
Regarding CAAUGAAGAUAUGUUUAGATT against WBP5, the median seed-adjusted z-score was 0.452.
The figure for CAGUGAAGCUAUCAAGUUATT against PSMA8 is 0.407; for CCAUAUGAGUCCUAUGAGATT against SMURF1 it is -1.4 (active).
As to CAUUAAAGCAGCUACCAAUTT against PSMC3IP, the median seed-adjusted z-score was -0.0482.
Turning to AGUCCUCUAUCAACCUCUUTT against RXFP3, the median seed-adjusted z-score is -0.0651.
Next, CCAUCAUCCGGGAUGAGGATT against NPEPL1: 1.12 (active); GCUGGUACAUGACAUCCGATT against GGT7: 0.135; AAGAGUCAGUUUUCAGAUATT against CHID1: 0.199.
As for GGAACUCUAUGGUCAUCUATT against SSTR1, the median seed-adjusted z-score was 0.285.
GGGCUGUUAUUUCAAGAAATT against GALNT13: the median seed-adjusted z-score is -0.0149.
As to GGCAGAUAUUUAAGCCUAUTT against HDAC2, the median seed-adjusted z-score was -1.27 (active).
For GCACCUAUCUUGACCUGCUTT against CTSC, the median seed-adjusted z-score is 0.
As for GAAGAGAACUCUAAGAUCATT against CAMK1G, the median seed-adjusted z-score is -0.358.
For CCGUGUUCAUUCCUUUUCATT against ZFP41, the median seed-adjusted z-score was 0.
GGAAUGUCACGGCUAAUCATT against PITPNM3: the median seed-adjusted z-score was -0.0378.
With GCUUACUAGUUUGAACGGATT against SPATA5, the median seed-adjusted z-score was -1.04 (active).
With GGCUCAUAAUGGAGCAGGUTT against TIMM13, the median seed-adjusted z-score is -0.422.
Next, UCAUCGGCGUGAUCGUGUATT against CACNG8: 0.214.
Take GGUCUAACUCAAUAAUGGATT against REV3L: the median seed-adjusted z-score is 0.062.
As for ACAGUGUGGUUCUUCAUUUTT against C1QL3, the median seed-adjusted z-score was -0.276.
As to GUAAGUCCCUUUAUUCACATT against GFRA4, the median seed-adjusted z-score is -1.59 (active).
With CAAAGUACCGAGUCGAAUATT against SENP7, the median seed-adjusted z-score was 0.547.
For the sequence CAUAACCACUUUAAAGUCATT against GAB1, the median seed-adjusted z-score is 0.373.
GGUUGAUGCAGACAACAAATT against LGTN: the median seed-adjusted z-score is 0.491.
Turning to ACGUGGAAGUGACCCGGAATT against MTX1, the median seed-adjusted z-score was -0.159.
In the case of CUGUCAAUGUUAUUACUCUTT against TSG101, the median seed-adjusted z-score is 1.48 (active).
Regarding CGUCCAUACUUACCUAAUUTT against UGT2A1, the median seed-adjusted z-score is 0.213.
Turning to CAAAAAUGAUUGCGAAUGATT against APOL4, the median seed-adjusted z-score was -0.54.
Turning to GCUCGUUGGGACCAACUAATT against DYNC2H1, the median seed-adjusted z-score was -0.613.
Next, CCAAUGCCCAGAUUAUGUATT against CELSR2: -0.493.
The figure for UAAUUGACCUGACCAGUUUTT against SLC30A8 is -0.767; for CCCUCACCGUGCAUGAGAATT against ZNF74 it is 1.17 (active).
In the case of CCAAAGAUAUCGGACCCUATT against PI4K2A, the median seed-adjusted z-score is -0.486.
For CGUCAACGAUCGGAAGAAATT against TTLL9, the median seed-adjusted z-score was 0.0534.
For the sequence ACAUAGCCGUGUCCAGGUATT against GLYCTK, the median seed-adjusted z-score is 0.0328.
GAAUUACUCUGCCUCUAAATT against TAF7: the median seed-adjusted z-score was -0.593.
Turning to ACAGCGCUCUCAAUCCCUUTT against GPR150, the median seed-adjusted z-score is -0.129.
Next, CAGUCUUUAUGCAAUGGAATT against TYR: 0.131; AGUUGUAAAUUUACAAAGATT against UNC119: 0.171.
Next, CAUCUUAUCUACAUCUUAUTT against KCNK18: 0.115; CCUUCUUCUGGAUACCGAUTT against ABCA9: -0.139; GCUCUGUAAUAGUCGACUATT against TOPBP1: 0.0888.
In the case of UCCCGGGAAUUAAAACUUATT against EPHA6, the median seed-adjusted z-score is 0.0445.
As to CAGCUUCAGGAGAAUGAAATT against PPP1CC, the median seed-adjusted z-score was -0.344.
In the case of GCCUCAUACCAUUCCAUAUTT against MEP1B, the median seed-adjusted z-score was 1.46 (active).
Next, CAAUCCUGACUCAAACUAATT against RAG2: 0.138; GCUCCUCAAAGGAUAUGAATT against CAB39L: 0.
The figure for ACAGUUCUCUAUGACCUCATT against PLA2G4E is 0.266; for GAACUAAGCACUACUCUAATT against DRP2 it is -0.0555; for CUCUCUUCGUAGAUCAAGATT against SFRS7 it is 0.44.
The figure for GAAACAUCCGUGAAAGAGATT against RABL4 is -0.154.
As to GGAUGAGCAGUACCAGGCATT against PYCARD, the median seed-adjusted z-score was 0.117.
On to GCUUUCCGAUGAUGAGAGATT against LEO1, for which the median seed-adjusted z-score is 1.2 (active).
The figure for CACCCAUGCUGACAGUGAATT against HLA-DMA is -0.00543; for CGAUUAGGACUGACAAUAATT against IFT57 it is -1.1 (active).
For GGAGAACCAGUGGAAUUCATT against LIN28B, the median seed-adjusted z-score was 0.407.
Take AGAUUUAUCUUGAAGCUGATT against ARL4D: the median seed-adjusted z-score was -0.523.
The figure for CCUACAGCAGUGUCUAUGATT against EIF3C is 0.56; for GGAUCCGAGAGUCACCCAATT against LLGL1 it is -1.13 (active).
Take AGACACCUCCUAGGACUAUTT against MZF1: the median seed-adjusted z-score is 0.215.
Take GCCGGCCUGUGAAAUAUGATT against MAP3K3: the median seed-adjusted z-score was -0.182.
Take GAGACUAUAUCUACAUGAATT against SLITRK3: the median seed-adjusted z-score was -0.564.
On to CCAUCGUUCUGGGAAUUCUTT against CD6, for which the median seed-adjusted z-score is -0.33.
With GCUGACCGCUGGGUGAUAATT against TMPRSS6, the median seed-adjusted z-score is 1.29 (active).
For CAUAUGAUCCAGACAAGAATT against ZNF425, the median seed-adjusted z-score is 0.0841.
On to GGAAUCGUGGAGAAUAUGATT against NUBP2, for which the median seed-adjusted z-score is -0.21.
For GAAUUGUACCUACUUCUGUTT against PTPLA, the median seed-adjusted z-score was 0.291.
Take CGUUAUUGCCUGUUUGGAATT against GUCY1A2: the median seed-adjusted z-score was -0.186.
Consider CCACUCUCAUUGUGACUGATT against DDX54, for which the median seed-adjusted z-score was 0.
As for AGCCUGUAGCUUAAACUUATT against KCTD12, the median seed-adjusted z-score was 0.431.
Next, CAUCUAGGAUUUUAAGGGATT against ASGR1: -0.128; GGAUAUGCCUUAGAUUACATT against PRTFDC1: 0.493; AGACUGUAUUGCAGGGUGATT against MAFK: 1.73 (active).
For the sequence CAUCCUGCAGAGUAUCUAATT against EPHA5, the median seed-adjusted z-score was -0.00876.
Regarding CAACUUUGAGGUAAAGUCATT against PRPF19, the median seed-adjusted z-score was -0.485.
As to CAAACGUAUUAGUUCAGCATT against KIF20B, the median seed-adjusted z-score is 0.
As for GCAAGUCCCUGUACUAUUATT against ANXA2, the median seed-adjusted z-score was 0.499.
With CAUGGAAAAUGAUGACGAATT against PPP4R2, the median seed-adjusted z-score was 0.211.
Turning to GACCUUACGAGGUUUCUAATT against TSNAX, the median seed-adjusted z-score is 0.514.
Turning to CAGAGGAGCUACAAAAGUATT against MX1, the median seed-adjusted z-score is -1.49 (active).
Turning to GCAACUACUUCCGAUCUAATT against KIF17, the median seed-adjusted z-score is -0.151.
In the case of GAGGUUCCCUAAUUUCCAATT against HIF1AN, the median seed-adjusted z-score was -0.0315.
Take GGAUAGUGAGGAUAAGGAATT against PPP1R15A: the median seed-adjusted z-score is 0.539.
Consider ACCGCACGAUGUUCAACUUTT against DNAJC30, for which the median seed-adjusted z-score is 0.329.
